Reference: PubChem BioAssay
The source made the active and inactive calls. Unless noted, the rule behind the calls is not given here.

Experiments:
[1] = compounds binding Alexa647 anti-His antibody – biochemical, small-molecule microarray, 635 nm fluorescence, artefact control for SMM control protein annotation, primary screen (AID 1128); conditions: higher = more signal;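 note: score merges feature fluorescence with signal-to-noise for each printed compound spot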
[2] = test system: Human papillomavirus type 1a E7 protein (residues 1-88); test: HPV1a E7 small-molecule binders, primary screen, biochemical, small-molecule microarray, residues 1-88, 635 nm (AID 1129); conditions: small-molecule microarray binding, fluorescence 635 nm; higher = more signal
[3] = molecular target: Focal adhesion kinase 1 (Homo sapiens) (UniProt Q05397); test: PTK2 protein binding on printed compound slides – biochemical, small-molecule microarray, 635/667 nm fluorescence, BSA, DTT, primary screen (AID 1130); conditions: 635 nm fluorescence, higher = more signal;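 note: composite of spot emission at 667 nm and signal to noise over triplicate slides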
Chain of Focal adhesion kinase 1 (Homo sapiens) (Q05397 whole entry, looked up): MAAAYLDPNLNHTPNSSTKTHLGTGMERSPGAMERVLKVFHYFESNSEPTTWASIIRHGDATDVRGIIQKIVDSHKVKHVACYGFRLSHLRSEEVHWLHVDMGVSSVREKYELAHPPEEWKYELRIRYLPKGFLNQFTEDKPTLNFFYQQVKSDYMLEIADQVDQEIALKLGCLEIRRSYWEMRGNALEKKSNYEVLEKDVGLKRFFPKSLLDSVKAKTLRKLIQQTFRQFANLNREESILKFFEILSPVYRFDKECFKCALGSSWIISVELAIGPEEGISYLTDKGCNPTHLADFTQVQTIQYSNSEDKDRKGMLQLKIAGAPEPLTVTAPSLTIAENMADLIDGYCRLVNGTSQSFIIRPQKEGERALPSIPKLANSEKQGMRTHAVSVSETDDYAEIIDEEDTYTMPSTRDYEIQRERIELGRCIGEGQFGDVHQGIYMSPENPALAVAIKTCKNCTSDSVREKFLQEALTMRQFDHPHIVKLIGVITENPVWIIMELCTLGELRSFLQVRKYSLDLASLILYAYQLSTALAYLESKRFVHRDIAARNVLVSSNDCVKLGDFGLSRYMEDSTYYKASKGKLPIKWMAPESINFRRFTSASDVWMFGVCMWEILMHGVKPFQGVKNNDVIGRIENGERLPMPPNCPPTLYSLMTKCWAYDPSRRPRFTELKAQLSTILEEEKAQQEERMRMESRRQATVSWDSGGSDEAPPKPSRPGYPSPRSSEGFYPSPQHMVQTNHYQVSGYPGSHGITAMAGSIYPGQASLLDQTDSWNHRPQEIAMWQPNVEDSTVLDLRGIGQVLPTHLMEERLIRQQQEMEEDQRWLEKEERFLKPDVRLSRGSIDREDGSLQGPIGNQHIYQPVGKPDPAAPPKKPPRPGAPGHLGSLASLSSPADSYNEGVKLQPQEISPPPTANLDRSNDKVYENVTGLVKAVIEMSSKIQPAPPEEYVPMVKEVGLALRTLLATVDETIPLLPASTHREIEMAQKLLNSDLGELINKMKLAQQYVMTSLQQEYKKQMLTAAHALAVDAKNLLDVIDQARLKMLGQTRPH

[4] = test system: Fibrinogen (Alexa647-labelled); test: Alexa647-fibrinogen binding to printed small molecules – biochemical, small-molecule microarray, 635/667 nm fluorescence, artefact control for SMM control-protein annotation, profiling panel (AID 1131); conditions: fibrinogen-A647 binding fluorescence, higher = more signal;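 note: z-score merges 667 nm fluorescence with per-spot signal-to-noise over triplicate slides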
[5] = molecular target: Follistatin (Homo sapiens) (UniProt P19883); test: FST protein binding to printed compounds – biochemical, small-molecule microarray, 635/667 nm fluorescence, primary screen (AID 1132); conditions: 635 nm fluorescence, higher = more signal
Chain of Follistatin (Homo sapiens) (P19883 whole entry, looked up): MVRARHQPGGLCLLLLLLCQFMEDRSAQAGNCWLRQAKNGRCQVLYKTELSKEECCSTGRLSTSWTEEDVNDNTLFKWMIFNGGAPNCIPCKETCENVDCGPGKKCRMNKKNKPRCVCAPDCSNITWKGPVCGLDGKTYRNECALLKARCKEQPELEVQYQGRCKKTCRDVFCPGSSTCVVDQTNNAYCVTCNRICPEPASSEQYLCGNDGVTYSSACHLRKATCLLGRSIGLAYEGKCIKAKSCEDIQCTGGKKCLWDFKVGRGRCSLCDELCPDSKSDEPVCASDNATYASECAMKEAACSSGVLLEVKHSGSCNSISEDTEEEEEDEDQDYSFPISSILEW

[6] = molecular target: Fibroblast growth factor 2 (Homo sapiens) (UniProt P09038); test: basic fibroblast growth factor binding to printed compounds – biochemical, small-molecule microarray, 635/667 nm fluorescence, primary screen (AID 1133); conditions: FGF2, fluorescence 635/667, higher = more signal
Chain of Fibroblast growth factor 2 (Homo sapiens) (P09038 whole entry, looked up): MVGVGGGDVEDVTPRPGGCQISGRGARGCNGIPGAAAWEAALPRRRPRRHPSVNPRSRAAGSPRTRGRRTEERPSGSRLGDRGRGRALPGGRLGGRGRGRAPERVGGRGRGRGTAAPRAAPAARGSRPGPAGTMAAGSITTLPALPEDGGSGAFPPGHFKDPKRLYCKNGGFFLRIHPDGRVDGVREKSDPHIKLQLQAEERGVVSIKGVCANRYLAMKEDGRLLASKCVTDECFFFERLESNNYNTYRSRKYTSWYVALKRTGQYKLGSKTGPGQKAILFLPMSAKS

[7] = JC-1 mitochondrial potential readout, lung cancer cells – cell-based, A549, JC-1 fluorescence, basal, 24 h, 100 nL, profiling panel (AID 1138); conditions: higher = more signal;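 note: A549 lung adenocarcinoma cells under basal conditions with no added stimulus; test concentration not given here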
[8] = test system: Lefty1; test: Lefty1 protein binding to printed compounds – biochemical, small-molecule microarray, 635/667 nm fluorescence, primary screen (AID 1139); conditions: fluorescence 635/667, higher = more signal
[9] = test system: wheat germ agglutinin (Triticum aestivum), Alexa647-labelled; test: Alexa647-WGA lectin binding to printed small molecules – biochemical, small-molecule microarray, 635/667 nm fluorescence, artefact control for SMM control-protein annotation, profiling panel (AID 1140); conditions: WGA-A647 binding, 635 nm fluorescence, higher = more signal;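 note: score merges 667 nm feature emission with signal to noise over triplicate slides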
[10] = molecular target: Luciferin 4-monooxygenase (Photinus pyralis) (UniProt P08659); test: inhibition of purified Photinus pyralis luciferase – biochemical, luminescence, purified enzyme, 2006 set, primary screen (AID 1141); conditions: purified firefly luciferase, SteadyGlo luminescence, 30 min; higher = more signal, called active from +8 up or from −8 down;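 note: cell-free assay with purified firefly luciferase at 100 ng per well in PBS; test concentration not given here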
Chain of Luciferin 4-monooxygenase (Photinus pyralis) (P08659 whole entry, looked up): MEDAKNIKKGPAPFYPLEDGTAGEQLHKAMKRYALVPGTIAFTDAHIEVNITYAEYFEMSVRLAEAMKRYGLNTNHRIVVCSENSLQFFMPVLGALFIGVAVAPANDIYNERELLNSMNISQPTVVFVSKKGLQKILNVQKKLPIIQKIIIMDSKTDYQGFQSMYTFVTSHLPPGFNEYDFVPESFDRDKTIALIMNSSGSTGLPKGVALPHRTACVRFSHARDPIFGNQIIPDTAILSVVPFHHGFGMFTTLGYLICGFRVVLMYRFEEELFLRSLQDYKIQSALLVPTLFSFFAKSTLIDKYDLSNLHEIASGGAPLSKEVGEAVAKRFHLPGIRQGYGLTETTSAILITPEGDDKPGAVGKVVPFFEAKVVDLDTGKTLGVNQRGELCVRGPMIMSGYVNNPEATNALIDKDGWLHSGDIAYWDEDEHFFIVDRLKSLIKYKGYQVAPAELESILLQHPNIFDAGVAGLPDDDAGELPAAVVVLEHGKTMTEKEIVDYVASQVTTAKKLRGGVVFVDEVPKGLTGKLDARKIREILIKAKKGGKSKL

[11] = test system: Wnt5a (protein binding on small-molecule microarray); test: small molecules binding Wnt5a protein – biophysical, small-molecule microarray, 635/667 nm fluorescence, primary screen (AID 1142); conditions: 635 nm fluorescence, higher = more signal;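 note: fluorescence read at 667 nm with signal to noise per printed feature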
[12] = ATP-based viability of Huh7 replicon cells – cell-based, CellTiter-Glo luminescence, basal, 48 h, cytotoxicity control for HCV replication inhibitor project, primary screen (AID 1143); conditions: higher = more signal, called active from +8 up or from −8 down;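 note: Huh7 hepatoma cells carrying a hepatitis C replication reporter with no stimulus; test concentration not given here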
[13] = Pseudomonas biofilm growth suppression – PAO1 strain, BacTiter-Glo luminescence, LB-PBS, primary screen (AID 1144); conditions: P. aeruginosa PAO1 biofilm, 12 h, higher = more signal
[14] = basal CRE-LacZ reporter activity in PC12 – cell-based, unstimulated, primary screen (AID 1145); conditions: no forskolin, luminescence, 4.5 h, higher = more signal, called active from +8 up or from −8 down
[15] = forskolin-driven CRE-LacZ activity in PC12 – cell-based, CRE-LacZ reporter, forskolin-stimulated, primary screen (AID 1146); conditions: luminescence, 4.5 h, higher = more signal, called active from +8 up or from −8 down;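 note: PC12 cells with 6xCRE LacZ reporter stimulated by forskolin 10 µM; beta-galactosidase reporter signal reflecting CREB driven transcription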
[16] = molecular target: Streptavidin (Streptomyces avidinii) (UniProt P22629); test: compounds binding control protein streptavidin – biophysical, small-molecule microarray, 635/667 nm fluorescence, artefact control for SMM compound annotation, primary screen (AID 1147); conditions: higher = more signal;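 note: signal reflects streptavidin binding to arrayed compounds as a control protein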
Chain of Streptavidin (Streptomyces avidinii) (P22629 whole entry, looked up): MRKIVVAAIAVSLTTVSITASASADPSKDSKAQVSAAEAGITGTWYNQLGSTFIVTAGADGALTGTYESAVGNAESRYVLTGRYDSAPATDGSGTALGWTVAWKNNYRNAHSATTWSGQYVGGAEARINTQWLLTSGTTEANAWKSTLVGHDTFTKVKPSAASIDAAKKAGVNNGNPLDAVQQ

[17] = probe aInhba binding on compound microarray – biochemical, small-molecule microarray, 635/667 nm fluorescence, primary screen (AID 1148); conditions: higher = more signal;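 note: score merges 667nm spot fluorescence with signal-to-noise for antibody binding to printed compounds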
[18] = molecular target: Torsin-1A (Homo sapiens) (UniProt O14656); test: TOR1A wild-type binding on microarray – cell lysate, small-molecule microarray, lysate, 635/667 nm, primary screen (AID 1149); conditions: COS7 hTOR1A-WT lysate, 635 nm fluorescence, higher = more signal
Chain of Torsin-1A (Homo sapiens) (O14656 whole entry, looked up): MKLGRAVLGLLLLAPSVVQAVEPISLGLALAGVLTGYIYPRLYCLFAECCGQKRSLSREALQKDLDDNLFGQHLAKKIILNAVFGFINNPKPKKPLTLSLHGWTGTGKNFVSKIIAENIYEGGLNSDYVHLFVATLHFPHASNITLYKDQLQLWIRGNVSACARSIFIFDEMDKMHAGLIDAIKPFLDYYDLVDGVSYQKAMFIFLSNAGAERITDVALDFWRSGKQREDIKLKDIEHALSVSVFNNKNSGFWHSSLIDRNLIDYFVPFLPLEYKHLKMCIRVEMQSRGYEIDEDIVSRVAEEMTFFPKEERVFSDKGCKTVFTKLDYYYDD

[19] = molecular target: Torsin-1A (Homo sapiens) (UniProt O14656); test: torsin A mutant lysate binding on microarrays – cell lysate, small-molecule microarray, COS7 lysate, 635/667 nm fluorescence, primary screen (AID 1150); conditions: COS7 hTOR1A mutant lysate, 635 nm fluorescence, higher = more signal;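 note: score pools 667 nm emission and signal to noise measuring lysate protein binding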
[20] = test system: Sonic hedgehog protein (Shh); test: Sonic hedgehog microarray binding compounds – biochemical, small-molecule microarray, 635/667 nm fluorescence, primary screen (AID 1151); conditions: 635 nm fluorescence, higher = more signal;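 note: Shh protein binding to compounds spotted on small-molecule microarray slides; score combines spot fluorescence intensity with signal-to-noise across triplicate slides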

SMILES | composite z-score [1] | composite z-score [2] | composite z-score [3] | composite z-score [4] | composite z-score [5] | composite z-score [6] | z-score [7] | composite z-score [8] | composite z-score [9] | z-score [10] | composite z-score [11] | z-score [12] | z-score [13] | z-score [14] | z-score [15] | composite z-score [16] | composite z-score [17] | composite z-score [18] | composite z-score [19] | composite z-score [20]
CN1C(=O)C2C=CC(C(O)c3ccccc3)N(NC(=O)OC(C)(C)C)C2C1=O (stereo not given) | 0.884 | 1.12 | 0.164 | 0.513 | -0.0714 | -0.27 | -0.165 | -0.525 | 1.05 | 0.22 (inactive) | 0.126 | 0.413 (inactive) | 0.316 (inactive) | 0.443 (inactive) | 0.955 (inactive) | 0.134 | -0.128 | -0.365 | 0.0838 | -0.582
C=CCOC(=O)[C@@H]1[C@H]2C(=O)O[C@H](c3ccccc3)[C@H](c3ccccc3)N2[C@H](c2ccc(OCCOC(=O)[C@H]3C[C@H]4C(=O)N[C@@H](CCCC[N+](C)(C)C)C(=O)N4[C@H]3c3cccc(OCCO)c3)cc2)[C@@]12C(=O)Nc1ccc(I)cc12 | 1.3 | 1.18 | 0.163 | 0.496 | 1.4 | 1.55 | -0.93 | 1.15 | 0.115 | -0.138 (inactive) | 0.662 | -0.693 (inactive) | -0.0854 (inactive) | 0.289 (inactive) | -0.464 (inactive) | 0.128 | 0.115 | 0.559 | 0.327 | 1.89
CN1C(=O)C2C=CC(C(O)c3ccc(Br)cc3)N(Nc3ccccc3)C2C1=O (stereo not given) | -0.233 | -0.426 | 0.1 | -0.23 | -1.12 | -1.22 | -0.101 | -1.33 | 0.387 | -1.11 (inactive) | -0.323 | 1.06 (inactive) | -0.595 (inactive) | 1.6 (inactive) | 0.127 (inactive) | -0.524 | -0.0523 | 0.24 | 0.828 | -1.09
CN1C(=O)C2C=CC(C(O)C3=C[C@H]4C[C@@H](C3)C4(C)C)N(Nc3ccc([N+](=O)[O-])cc3[N+](=O)[O-])C2C1=O (stereo not given in full) | 1.45 | 1.16 | 0.588 | 0.978 | 1.07 | 0.0958 | 0.731 | 0.181 | 1.02 | -0.88 (inactive) | 0.325 | -0.119 (inactive) | -0.184 (inactive) | 0.443 (inactive) | -0.946 (inactive) | 1.56 | 0.421 | 0.124 | 0.566 | 0.0842
CCOC(=O)C1=CC[C@@H](c2ccccc2)N(S(=O)(=O)c2ccc(C)cc2)[C@H]1c1ccc(C#N)cc1 | 1 | 1.19 | 0.456 | 0.931 | -0.0375 | -0.732 | 2.11 | -0.507 | 1.23 | 1.23 (inactive) | 0.344 | -2.07 (inactive) | 0.742 (inactive) | 1.42 (inactive) | 0.0633 (inactive) | 1.31 | 0.066 | -0.0412 | 0.389 | -0.428
COCCCNC(=O)[C@@]1(C)c2ccccc2C(=O)N(Cc2ccccc2)[C@H]1c1ccc(CO)cc1 | 0.909 | 0.0047 | 0.101 | -0.678 | 0.0033 | -0.992 | -0.939 | -0.635 | -0.505 | -0.0137 (inactive) | -0.811 | -4.52 (inactive) | -0.453 (inactive) | -0.295 (inactive) | -0.463 (inactive) | -0.944 | -0.0963 | -2.72 | 2.16 | 0.182
O=C1O[C@@H](c2ccccc2)[C@@H](c2ccccc2)N2[C@@H](c3ccc(O)cc3)[C@]3(C(=O)Nc4ccccc43)[C@@H](C(=O)NC[C@H](O)c3ccccc3)[C@H]12 | 2.07 | -0.366 | 0.0943 | -0.406 | 1.02 | 0.797 | 0.411 | 0.266 | 0.0576 | 0.807 (inactive) | 0.062 | -2.34 (inactive) | 0.184 (inactive) | 0.0921 (inactive) | 0.175 (inactive) | -0.26 | -0.176 | -1 | 0.371 | 0.142
C[C@H]1C2[C@H](Cc3ccccc3)NC(=O)[C@]23C(=O)N[C@H](Cc2ccccc2)C(=O)N[C@H](Cc2ccccc2)C(=O)NC/C=C/CCC/C=C/C3[C@@H]2O[C@]12C (stereo not given in full) | 0.896 | 1.18 | 0.0256 | 0.304 | 1.08 | 0.519 | -0.256 | 1.56 | 0.756 | -3.27 (inactive) | 0.127 | -2 (inactive) | 0.612 (inactive) | 1.3 (inactive) | -0.696 (inactive) | -0.224 | -0.149 | 0.299 | 0.225 | 0.843
C[N+](C)(C)CCCC[C@@H]1NC(=O)[C@H]2C[C@@H](C(=O)O)[C@@H](c3cccc(OCCO)c3)N2C1=O | 3.61 | 1.21 | 2.21 | 0.973 | 1.15 | 0.9 | 0.455 | 0.804 | 1.57 | -0.317 (inactive) | 1.93 | 0.0605 (inactive) | 0.308 (inactive) | -0.138 (inactive) | 0.629 (inactive) | 3.77 | 0.893 | 1.95 | 2.13 | 1.4
